Screening data deposited in PubChem by several laboratories.
PP1 counter: counter-screen for PP5 inhibitors: inhibitors of human PP1-alpha; P62136; purified PP1alpha, OMFP fluorescence; inhibition, % at 6.7 µM; actives 0.9% (n = 320,000);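 active means inhibition above the mean inhibition of all tested compounds plus 3 SD, computed separately for each screening campaign, cut at about 15% in these data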
Target sequence (P62136 whole entry, looked up): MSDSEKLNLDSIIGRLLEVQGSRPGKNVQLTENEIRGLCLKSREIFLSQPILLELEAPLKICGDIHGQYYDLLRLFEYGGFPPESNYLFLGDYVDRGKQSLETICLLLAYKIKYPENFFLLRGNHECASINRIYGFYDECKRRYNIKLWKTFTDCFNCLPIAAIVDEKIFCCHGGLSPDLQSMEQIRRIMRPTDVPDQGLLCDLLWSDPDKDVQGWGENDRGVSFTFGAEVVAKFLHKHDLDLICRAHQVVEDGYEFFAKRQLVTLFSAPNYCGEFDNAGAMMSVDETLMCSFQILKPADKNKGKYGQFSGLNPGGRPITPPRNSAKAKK
PP5 primary: blocks human protein phosphatase 5 activity | inhibition, % at 6.7 µM | purified PP5c, OMFP substrate fluorescence | AID 1987 | actives 0.18% (n = 320,000) | P53041;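 active means inhibition above the campaign's mean inhibition across all tested compounds plus 3 SD, cut at about 9.5% in these data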;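 further: 0% = DMSO only and 100% = 100 µM cantharidin control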
SKKanGAS inh: blocks kanamycin growth of S. pyogenes SKKanGAS strain; BacTiter-Glo, 6 h; inhibition, % at 7.5 µM; actives 1.3% (n = 300,000);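 active means mean replicate score, as percent of positive control median, at least 50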;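 further: strain carries kanamycin resistance gene driven by streptokinase promoter and grows in 40 µg/ml kanamycin; loss of luminescence reflects streptokinase promoter inhibition or plain growth inhibition; 0% = median of DMSO wells and 100% = positive control at its reference dose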
Beta cell apopt: blocks beta cell apoptosis; INS-1E cytokine-induced death, ATP luminescence, 48 h; percent of positive-control rescue, neutral wells zero; protection from apoptosis, % (test concentration not listed); actives 0.8% (n = 300,000); AID 435005;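 active means Every replicate reaches about 75%, or at least half do and their mean reaches it too, limit read from the data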;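 further: 0% = cytokine-treated negative control wells and 100% = positive control rescue; higher means more ATP so stronger rescue from cytokine killing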
CSC inhib: blocks cancer stem cells. cancer stem cell-like cells viability, luminescence. inhibition, % at 7.5 µM. actives 1.1% (n = 300,000). AID 2717; in the data active means inhibition above about 75%; tested in HMLE shEcad cells
The depositor's hits bear a star; x = not tested or not shown. Compounds with a hit are over-represented: about 3.1% of the library has one in this group of screens.

SMILES	PP1 counter	PP5 primary	SKKanGAS inh	Beta cell apopt	CSC inhib
O=C(O)C1CCC(Cn2c(SCc3cc(=O)n4ccccc4n3)nc3ccsc3c2=O)CC1 (stereo not given)	-5	0	19	0	-3
CCOC(=O)c1c(NC(=S)Nc2ccccc2)sc(C)c1C	-5	0	6	-4	1
CCN(CC)c1ccc(/C=N/NC(=O)Cc2cccs2)c(O)c1	16*	5	10	92*	29
CC(=O)c1ccc(NC(=S)NCCCN2CCOCC2)cc1	-2	-1	-1	1	0
CCc1ccc(NC2=NCC(c3ccccc3)S2)cc1 (stereo not given)	4	4	94*	10	1
NS(=O)(=O)c1ccc(S(=O)(=O)N(CCc2ccccc2)Cc2ccccn2)cc1	-1	0	4	x	-8
CCOc1ccc(N(CC(=O)NCc2ccco2)C(=O)CCC(=O)Nc2nccs2)cc1	9	2	-8	-1	5
O=C(CNC(=O)c1ccccc1Cl)OC1CCOC1=O (stereo not given)	-6	-2	-3	-3	-4
CC1=C/C(=N\NC(=S)NCCc2ccccc2)CC(C)(C)C1	1	0	52*	3	59
CN1c2ccccc2C(C)(C)C12C=Nc1c(ccc3ccccc13)O2 (stereo not given)	5	4	105*	1	23
Cc1nc2ccccc2c(=O)n1/N=C/c1ccc2ccccc2c1O	-1	3	55*	115*	20
O=C(NN1C(=O)C2C3CCC(O3)C2C1=O)c1ccco1 (stereo not given)	1	3	-5	-1	-4
CCOC(=O)NC(=O)/C(C#N)=N\Nc1ccc(Cl)cc1	0	2	-5	x	-7
COc1cccc(CNC(=O)CCC2CCCN(C(=O)C3=CC(=O)CC(C)(C)O3)C2)c1 (stereo not given)	-5	-1	-5	-5	-9
O=S(=O)(Nc1cc(Sc2cccc3cccnc23)c(O)c2ccccc12)c1ccc(F)cc1	-2	-1	87*	102*	119*
[O-][N+]1=c2ccc(Nc3ccccc3)cc2=NC12CCCCC2	-7	7	8	107*	80*
O=S(=O)(NC(=NCc1ccccc1)c1ccccc1)c1ccc(Br)cc1	-1	4	52*	x	-9
Cc1cccc(/C=N/NC(=O)Cc2ccc(Cl)cc2)c1O	3	2	107*	x	16
CCOc1ccccc1N1CCN(Cc2ccc(OC)c(OC)c2OC)CC1	-1	2	-4	-1	-10
CCN(CC(=O)Nc1ccccc1C(F)(F)F)C(=O)CCOc1ccc(C)cc1	-5	0	5	-3	16
CCn1c(=O)c(C(=O)NCCCO)c(O)c2ccccc21	-5	-1	7	-11	5
Cc1ccc(C)c(NS(=O)(=O)c2ccc(-c3cnc(C4CC4)o3)cc2)c1	6	5	4	47	75*
COc1ccc(-c2c(-c3ccc(O)cc3O)n[nH]c2C(F)(F)F)cc1	-5	5	-17	-3	31
FC(F)(F)c1cccc(Oc2nc(-c3ccccc3)nnc2C(F)(F)F)c1	-3	3	4	-7	-6
CCC(C)N1CCC2(CC1)N=c1c(c3c4c5c(C)c(O)c3c(O)c1=NC(=O)C(C)=CC=C[C@H](C)[C@H](O)[C@@H](C)[C@@H](O)[C@@H](C)[C@H](OC(C)=O)[C@H](C)[C@@H](OC)C=CO[C@@](C)(O5)C4=O)N2 (stereo not given in full)	-2	0	x	10	5
SMILES	PP1 counter	PP5 primary	SKKanGAS inh	Beta cell apopt	CSC inhib
Oc1c(Cl)cc(CN2CCOCC2)c2cccnc12	-1	1	x	29	x
O=C(CSc1nnc(NC2CC2)s1)c1ccc[nH]1	x	x	x	-1	-17
CCOC(=O)N1CCN(CC(=O)Nc2cccc(Br)c2)CC1	1	0	-2	-10	-6
C=CCn1c(N2C(=O)CC(Cc3ccccc3)C2=O)nc2ccccc21 (stereo not given)	-1	1	64*	8	3
COc1ccccc1N(C)S(=O)(=O)c1ccc(C(=O)OCC(=O)N(C(C)C)C(C)C)cc1	-1	1	2	-16	-15
Cc1ccc(NC(=O)c2c(C)noc2-c2snnc2C)cc1	0	3	4	-3	12
O=C(c1cccc(Cl)c1)C1CCCN(S(=O)(=O)c2ccccc2)C1 (stereo not given)	1	4	4	3	11
CCCNC(=O)c1onc(CSc2ccc(Cl)cc2)c1C(=O)NCCC(C)C	0	2	30	4	93*
